Assay [1] is described as follows: Primary qHTS for inhibitors of SARS-S pseudo-typed particle cell entry (AID 1479145; also: nearly all actives have a fitted effect of over 45% in size; also: potency is read from the fitted curve at half-maximal effect). (qHTS replaces the single test concentration by a dilution series.)
Assay [2] in a line: Primary qHTS for Huh7 cytotoxicity: counterscreen for inhibitors of MERS-S pseudotyped particle cell entry (AID 1479147).
A short description of assay [3]: Primary qHTS for inhibitors of MERS-S pseudo-typed particle cell entry (AID 1479149). Also: nearly all actives have a fitted effect of over 60% in size.
Assay [4] is described as follows: Primary qHTS for Vero E6 cytotoxicity: counterscreen for inhibitors of SARS-S pseudo-typed particle cell entry (AID 1479150).

Structures are written as SMILES. Results filed as inconclusive are left out. Active and inactive are the calls of the source. Calls follow the shape of the full dose curve.

In the case of `CCCCC(CC)COC(=O)/C=C/c1ccc(OC)cc1` (stereo not drawn), the Potency entry in assay [1], in assay [2], in assay [3] and in assay [4] was “inactive” in each case.
For `CC1=C(C/C=C(\C)CCC[C@H](C)CCC[C@H](C)CCCC(C)C)C(=O)c2ccccc2C1=O`, the Potency entry in assay [1], in assay [2] and in assay [4] was “inactive” throughout.
In the case of `CCCCCCCCCCC(CO)CCCCCCCC` (stereo not drawn), the Potency result in assay [1], in assay [2], in assay [3] and in assay [4] was “inactive” throughout.
In the case of `CCN1CCN(c2cc3c(cc2F)c(=O)c(C(=O)O)cn3C2CC2)CC1`, the Potency entry in assay [1], in assay [2], in assay [3] and in assay [4] was “inactive” in each case.
On to `CC[N+](C)(CC)CCOC(=O)C(O)(c1ccccc1)C1CCCCC1` (stereo not drawn), for which the Potency entry in assay [1], in assay [2], in assay [3] and in assay [4] was “inactive” in each case.
In the case of `Cn1c(NCCN(CCO)CCCc2ccc([N+](=O)[O-])cc2)cc(=O)n(C)c1=O`, the Potency entry in assay [1], in assay [2], in assay [3] and in assay [4] was “inactive” throughout.
Consider `CNC(=O)c1cc(Oc2ccc(NC(=O)Nc3ccc(Cl)c(C(F)(F)F)c3)c(F)c2)ccn1`, for which the Potency in assay [1] was 14.1 µM (active). Also, the Potency entry in assay [2] and in assay [4] was “inactive” throughout.
Consider `COc1ccccc1O`, for which the Potency result in assay [1], in assay [2], in assay [3] and in assay [4] was “inactive” throughout.
For the compound `CCC(C)(Oc1ccc(C2(c3ccc(OC(C)(CC)C(=O)O)cc3)CCCCC2)cc1)C(=O)O` (stereo not drawn), the Potency result in assay [1], in assay [2], in assay [3] and in assay [4] was “inactive” each time.
As to `[O-][n+]1cccc(/C(Cl)=N/OC[C@@H](O)CN2CCCCC2)c1`, the Potency entry in assay [1], in assay [2], in assay [3] and in assay [4] was “inactive” each time.
For `CC1=NN(c2ccccc2)C(=O)C1`, the Potency result in assay [1], in assay [2], in assay [3] and in assay [4] was “inactive” each time.
As for `C[C@H](CN1CCCC1)C(=O)c1ccc(C(F)(F)F)cc1`, the Potency entry in assay [1], in assay [2] and in assay [4] was “inactive” throughout.
Consider `CCCOC(=O)c1ccc(O)cc1`, for which the Potency entry in assay [2], in assay [3] and in assay [4] was “inactive” each time.

For the origin of these results see PubChem BioAssay (NCATS).
